In PubChem BioAssay (EPA / NIEHS):
“And” between values parts separate entries of the source, which are not always exact repeats. Equal values may be shown once. Some compounds were tested as several samples or in several runs, with calls that do not always agree. The source made the active and inactive calls. The calls were made as follows: active = hit-call score of the fitted dose curve at least 0.9, where 1 is the maximum; inactive = score below 0.9.

Tests used:
Conditions in all cases: mRNA level, 48 h; actives raise or lower the signal
[1] = read-out: Cyclin D1 (CCND1), CCND1 (gene 595); test: LTEA_HepaRG_CCND1: Life Technologies and Expression Analysis (LTEA) Assay for Cyclin D1 (CCND1) using HepaRG (AID 2283451);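 as to AC50: differentiated human HepaRG liver cells in serum-free induction medium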
Summary of the method: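 Expression of CCND1 was quantified by qRT-PCR on Fluidigm arrays using ACTB, GAPDH and POLR2A as reference genes. HepaRG cultures, plated 48 h beforehand, were dosed for 48 h at up to 100 uM (half-log, 8 points) in 0.5% DMSO.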

[2] = read-out: catalase (CAT), CAT (gene 847); test: LTEA_HepaRG_CAT: Life Technologies and Expression Analysis (LTEA) Assay for catalase (CAT) using HepaRG (AID 2283452)
Summary of the method: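 HepaRG cells in serum-free induction medium, 0.5% DMSO vehicle, exposed 48 h in duplicate over 8 half-log concentrations from 100 uM. CAT mRNA measured by qRT-PCR, normalized to ACTB, GAPDH, POLR2A; bidirectional fit versus DMSO.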

[3] = read-out: flavin-containing dimethylaniline monooxygenases 3 (FMO3), FMO3 (gene 2328); test: LTEA_HepaRG_FMO3: Life Technologies and Expression Analysis (LTEA) Assay for flavin-containing dimethylaniline monooxygenases 3 (FMO3) using HepaRG (AID 2283453);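 as to AC50: differentiated human HepaRG liver cells in serum-free induction medium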
Summary of the method: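 FMO3 transcript quantified by TaqMan qRT-PCR against three housekeeping genes after 48 h chemical exposure of HepaRG cells. Eight-point half-log series, top 100 uM, 0.5% DMSO vehicle; phenobarbital 1mM induction control; up- or down-regulation fitted.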

[4] = read-out: Cytochrome P450 (CYP1A1), CYP1A1 (gene 1543); test: LTEA_HepaRG_CYP1A1: Life Technologies and Expression Analysis (LTEA) Assay for Cytochrome P450 (CYP1A1) using HepaRG (AID 2283454)
Summary of the method: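 CYP1A1 transcript levels measured by Fluidigm qRT-PCR against three housekeeping genes, 48 h after chemical dosing of human HepaRG cells (highest concentration 100 uM, half-log steps, 0.5% DMSO vehicle). Gain or loss of signal fitted relative to DMSO.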

[5] = read-out: CFLAR gene, CFLAR (gene 8837); test: LTEA_HepaRG_CFLAR: Life Technologies and Expression Analysis (LTEA) Assay for CFLAR gene using HepaRG (AID 2283455)
Summary of the method: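 qRT-PCR read-out (Fluidigm/TaqMan) of CFLAR mRNA, normalized to three housekeeping genes, in differentiated human HepaRG cells after 48 h chemical exposure; 8-point half-log series from 100 uM in 0.5% DMSO; bidirectional curve fitting versus DMSO.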

[6] = read-out: Forkhead box O1 (FOXO1), FOXO1 (gene 2308); test: LTEA_HepaRG_FOXO1: Life Technologies and Expression Analysis (LTEA) Assay for Forkhead box O1 (FOXO1) using HepaRG (AID 2283456)
Summary of the method: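 HepaRG, 48 h exposure, 8-pt half-log series from 100 uM in 0.5% DMSO, duplicates; Fluidigm qRT-PCR mRNA, housekeeping-normalised; bidirectional fit vs DMSO baseline.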

[7] = read-out: growth arrest and DNA damage 45 (GADD45A), GADD45A (gene 1647); test: LTEA_HepaRG_GADD45A: Life Technologies and Expression Analysis (LTEA) Assay for growth arrest and DNA damage 45 (GADD45A) using HepaRG (AID 2283458)
Summary of the method: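 GADD45A expression was measured by TaqMan qRT-PCR against three housekeeping genes (ACTB, GAPDH, POLR2A) after 48 h treatment of HepaRG cells. Eight-point half-log series up to 100 uM in 0.5% DMSO, run in duplicate.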

[8] = read-out: Forkhead box O3 (FOXO3), FOXO3 (gene 2309); test: LTEA_HepaRG_FOXO3: Life Technologies and Expression Analysis (LTEA) Assay for Forkhead box O3 (FOXO3) using HepaRG (AID 2283459)
Summary of the method: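 qRT-PCR readout of FOXO3 transcript, normalized to three housekeeping genes (ACTB, GAPDH, POLR2A); gain or loss fitted against 0.5% DMSO vehicle. HepaRG cells, 48 h chemical exposure, 8-point half-log series, top 100 uM.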

[9] = read-out: ABC Transporter (ABCB1), ABCB1 (gene 5243); test: LTEA_HepaRG_ABCB1: Life Technologies and Expression Analysis (LTEA) Assay for ABC Transporter (ABCB1) using HepaRG (AID 2283460)
Summary of the method: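 HepaRG, 48 h exposure, 8-pt half-log series from 100 uM, 0.5% DMSO vehicle, duplicates. Readout: ABCB1 transcript by Fluidigm TaqMan qRT-PCR, housekeeping-normalized; bidirectional curve fit vs DMSO baseline.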

[10] = read-out: ABC Transporter (ABCC3), ABCC3 (gene 8714); test: LTEA_HepaRG_ABCC3: Life Technologies and Expression Analysis (LTEA) Assay for ABC Transporter (ABCC3) using HepaRG (AID 2283462)
Summary of the method: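 Transcript level by TaqMan qRT-PCR, normalised to three housekeeping genes, fitted in both directions relative to vehicle. Chemicals tested in duplicate at eight half-log concentrations up to 100 uM for 48 h on HepaRG cells (0.5% DMSO).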

[11] = read-out: ABC Transporter (ABCB11), ABCB11 (gene 8647); test: LTEA_HepaRG_ABCB11: Life Technologies and Expression Analysis (LTEA) Assay for ABC Transporter (ABCB11) using HepaRG (AID 2283463)
Summary of the method: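 HepaRG, 48 h exposure, 8-pt half-log CRC top 100 uM, 0.5% DMSO vehicle, duplicates. Readout: TaqMan qRT-PCR of ABCB11 mRNA, housekeeping-normalized (ACTB/GAPDH/POLR2A). Bidirectional fit vs DMSO baseline.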

[12] = read-out: ABC Transporter (ABCC2), ABCC2 (gene 1244); test: LTEA_HepaRG_ABCC2: Life Technologies and Expression Analysis (LTEA) Assay for ABC Transporter (ABCC2) using HepaRG (AID 2283464)
Summary of the method: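 Endpoint is ABCC2 transcript level from qRT-PCR, normalized to three housekeeping genes and fitted bidirectionally relative to DMSO. Human HepaRG cells received test chemical for 48 h at up to 100 uM (8 points, half-log steps, 0.5% DMSO), duplicate wells.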

[13] = read-out: Broad substrate specificity ATP-binding cassette transporter ABCG2 (Homo sapiens) (UniProt Q9UNQ0); test: LTEA_HepaRG_ABCG2: Life Technologies and Expression Analysis (LTEA) Assay for ABC Transporter (ABCG2) using HepaRG (AID 2283465)
Summary of the method: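 HepaRG, 48 h exposure, 8-pt half-log series from 100 uM, 0.5% DMSO vehicle, duplicates. Readout: ABCG2 transcript by qRT-PCR (Fluidigm array), housekeeping-normalized; bidirectional curve fit relative to DMSO baseline.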

[14] = read-out: ATP-citrate lyase (ACLY), ACLY (gene 47); test: LTEA_HepaRG_ACLY: Life Technologies and Expression Analysis (LTEA) Assay for ATP-citrate lyase (ACLY) using HepaRG (AID 2283466)
Summary of the method: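 qRT-PCR readout of ACLY transcript after 48 h chemical treatment of HepaRG cells; expression normalized to three housekeeping genes. Eight-point half-log series, highest 100 uM, 0.5% DMSO vehicle. Gain or loss fitted against DMSO baseline.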

[15] = read-out: Peroxisomal acyl-coenzyme A oxidase 1 (ACOX1) gene, ACOX1 (gene 51); test: LTEA_HepaRG_ACOX1: Life Technologies and Expression Analysis (LTEA) Assay for Peroxisomal acyl-coenzyme A oxidase 1 (ACOX1) gene using HepaRG (AID 2283467)
Summary of the method: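 HepaRG, 48 h chemical exposure, 8-pt half-log series from 100 uM top, 0.5% DMSO vehicle, duplicates. Readout: ACOX1 mRNA by Fluidigm qRT-PCR, housekeeping-normalized; bidirectional fit vs DMSO baseline.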

[16] = read-out: Alkaline Phosphatase, Placental (ALPP) gene, ALPP (gene 250); test: LTEA_HepaRG_ALPP: Life Technologies and Expression Analysis (LTEA) Assay for Alkaline Phosphatase, Placental (ALPP) gene using HepaRG (AID 2283468);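 as to AC50: differentiated human HepaRG liver cells in serum-free induction medium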
Summary of the method: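 ALPP transcript level, measured by qRT-PCR and normalized to three housekeeping genes (ACTB, GAPDH, POLR2A), after 48 h dosing of differentiated HepaRG in serum-free induction medium. Top concentration 100 uM with half-log dilutions (8 points, 0.5% DMSO, duplicates); bidirectional fitting relative to DMSO.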

[17] = read-out: Bcl-2 (BAD) gene, BAD (gene 572); test: LTEA_HepaRG_BAD: Life Technologies and Expression Analysis (LTEA) Assay for Bcl-2 (BAD) gene using HepaRG (AID 2283469)
Summary of the method: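 HepaRG, 48 h exposure, 8-pt half-log curve from 100 uM in 0.5% DMSO, duplicates. Readout: TaqMan qRT-PCR for BAD mRNA, housekeeping-normalised (ACTB/GAPDH/POLR2A); gain or loss fitted against DMSO baseline.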

[18] = read-out: Bcl-2 (BAX) gene, BAX (gene 581); test: LTEA_HepaRG_BAX: Life Technologies and Expression Analysis (LTEA) Assay for Bcl-2 (BAX) gene using HepaRG (AID 2283470)
Summary of the method: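 Gene expression measured by Fluidigm qRT-PCR with three housekeeping genes for normalisation. HepaRG cells, plated 48 h beforehand, treated 48 h at up to 100 uM (8-point, half-log) in 0.5% DMSO. Bidirectional fitting versus DMSO.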

Measured: AC50

Chain of Broad substrate specificity ATP-binding cassette transporter ABCG2 (Homo sapiens) (Q9UNQ0 whole entry, looked up): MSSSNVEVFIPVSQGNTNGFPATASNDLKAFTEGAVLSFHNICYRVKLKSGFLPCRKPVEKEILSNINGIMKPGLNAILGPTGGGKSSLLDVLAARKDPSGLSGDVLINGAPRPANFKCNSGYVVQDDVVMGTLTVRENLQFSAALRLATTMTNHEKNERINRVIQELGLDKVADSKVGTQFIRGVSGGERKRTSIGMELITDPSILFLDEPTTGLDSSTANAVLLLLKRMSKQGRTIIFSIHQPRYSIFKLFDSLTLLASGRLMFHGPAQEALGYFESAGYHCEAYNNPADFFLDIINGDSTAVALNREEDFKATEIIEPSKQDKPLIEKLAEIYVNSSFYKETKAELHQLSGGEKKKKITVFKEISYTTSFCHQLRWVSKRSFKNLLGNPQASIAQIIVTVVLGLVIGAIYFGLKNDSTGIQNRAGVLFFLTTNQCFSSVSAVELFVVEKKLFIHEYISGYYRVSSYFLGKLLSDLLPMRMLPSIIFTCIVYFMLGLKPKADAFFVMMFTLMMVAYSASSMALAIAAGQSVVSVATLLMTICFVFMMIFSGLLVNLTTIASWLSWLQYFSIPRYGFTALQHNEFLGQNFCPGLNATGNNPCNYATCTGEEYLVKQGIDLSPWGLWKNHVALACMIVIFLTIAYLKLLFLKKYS

Oc1ccccc1-c1ccccc1
inactive: [1] | [2] | [3] | [4] | [5] | [6] | [7] | [8] | [9] | [10] | [11] | [12] | [13] | [14] | [15] | [16] | [17] | [18]

CO/C=C(/C(=O)OC)c1ccccc1Oc1cc(Oc2ccccc2C#N)ncn1
active: [1] 12.6 µM | [2] 75.5 µM and 69.5 µM and 74.7 µM | [3] 79.3 µM and 78.7 µM and 76.5 µM | [4] 27 µM and 25.2 µM and 19 µM | [5] 30.5 µM | [6] 77.3 µM and 70.5 µM and 71.8 µM | [7] 87.3 µM and 74.6 µM and 95.4 µM | [9] 23.5 µM | [10] 22.1 µM and 26.1 µM | [11] 45.4 µM and 63 µM and 40.5 µM | [12] 86.9 µM and 83.9 µM | [13] 32 µM and 25.5 µM and 12.6 µM | [15] 50 µM and 63.3 µM | [16] 41.4 µM and 50 µM and 34 µM | [18] 77.2 µM and 69 µM and 72.1 µM
inactive: [1] | [5] | [8] | [9] | [10] | [12] | [17]
